# Results filed as inconclusive are left out. Activity calls are given as the source filed them. Calls follow the shape of the dose curve; as a rule, active = well fitted inhibition curve with a large enough effect; inconclusive = small, poorly fitted or top-dose-only effect; inactive = no such curve, though single readings can be large or run the other way.
# Target: N-terminal Xaa-Pro-Lys N-methyltransferase 1 (Homo sapiens) (UniProt Q9BV86)
# Assay: qHTS Assay for Inhibitors of N-terminal methyltransferase 1 (NTMT1): MTaseGlo Confirmatory Screen, Round 2
# Conditions: NTMT1 enzyme, MTase-Glo SAH luminescence; series mostly up to 57.4 µM; activity change, negative = inhibition: at the top concentration
# Summary of the method: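 NTMT1 (125 nM) with 100 µM SAM was preincubated ~15 min with compound, then 1 µM SPKRIA peptide was added for 30 min at RT. SAH was detected by MTase-Glo luminescence, normalized to no-enzyme and DMSO controls, and fitted to a 4-parameter Hill equation.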
# 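For activity change, negative = inhibition in this document: plate controls were DMSO for no effect and no enzyme control for full effect.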
# Potency is read from the fitted curve at half-maximal effect.
# N-terminal Xaa-Pro-Lys N-methyltransferase 1 (Homo sapiens), sequence (Q9BV86 whole entry, looked up): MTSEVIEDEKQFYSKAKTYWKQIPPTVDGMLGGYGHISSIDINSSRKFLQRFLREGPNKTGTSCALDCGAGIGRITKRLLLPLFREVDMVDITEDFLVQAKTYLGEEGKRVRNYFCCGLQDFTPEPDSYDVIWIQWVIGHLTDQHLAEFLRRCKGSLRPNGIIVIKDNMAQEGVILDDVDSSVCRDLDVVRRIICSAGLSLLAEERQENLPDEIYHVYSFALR
SMILES,"activity change, negative = inhibition",Potency
Nc1nc(=S)c2ncn([C@@H]3O[C@H](CO)[C@@H](O)[C@H]3O)c2[nH]1,-3.92% [at 38.5 µM] (inactive),–
CC(Cc1ccc(O)c(O)c1)C(C)Cc1ccc(O)c(O)c1 (configuration not stated),–,35.5 µM (active)
O=c1oc(Cl)c(Cl)c2ccccc12,-8.27% (inactive),–
COc1ccc(/C=C2\COc3ccc(C)cc3C2=O)cc1O,-3.92% (inactive),–
O=Nc1ccc2oc(=O)ccc2c1,-21.6% (inactive),–
COc1cc(/C=C(\C#N)C(=O)Nc2nnc(C(F)(F)F)s2)ccc1OCc1ccc(C(F)(F)F)cc1C(F)(F)F,-19.9% (inactive),–
O=C1NC(=O)C(c2ccccc2[N+](=O)[O-])=C1Nc1ccc(O)c(Cl)c1,-16.3% (inactive),–
CCC(CC)n1ccc2c(C(=O)NCc3c(C)cc(C)[nH]c3=O)cc(C#N)cc21,-4.86% (inactive),–
Nc1nc(=S)c2ncn([C@H]3O[C@@H](CO)[C@@H](O)[C@@H]3O)c2[nH]1,0.577% [at 28.7 µM] (inactive),–
Oc1ccc(Cn2cc[nH]c2=S)cc1,-4.41% (inactive),–
NC(Cc1c[nH]c2ccc(O)cc12)C(=O)O (configuration not stated),-11.1% (inactive),–
N[C@@H](Cc1ccc(O)c(O)c1)C(=O)O,9.22% (inactive),–
O=C1c2c(O)ccc(O)c2C(=O)c2c(NCCNCCO)ccc(NCCNCCO)c21,–,31.6 µM (active)
Nc1ncnc2c1ncn2[C@@H]1O[C@H](COP(=O)(O)OP(=O)(O)OC[C@H]2OC(O)[C@H](O)[C@@H]2O)[C@@H](O)[C@H]1O (some centres not stated),473% (inactive),–
CN1CCN(CCCN2c3ccccc3Sc3ccc(Cl)cc32)CC1,-16.2% (inactive),–
CNC(=O)c1cnn(-c2nc(N)c3ncn([C@@H]4O[C@H](CO)[C@@H](O)[C@H]4O)c3n2)c1,4.02% (inactive),–
O=c1c(O)c(-c2ccc(O)c(O)c2)oc2cc(O)cc(O)c12,–,inactive

# From PubChem BioAssay AID1347147 (National Center for Advancing Translational Sciences (NCATS), 2019)
